# Screening results from PubChem.
# SW480 rereplic – A quantitative high throughput screen for small molecules that induce DNA re-replication in SW480 colon adenocarcinoma cells | SW480 DNA re-replication, Hoechst DNA content imaging, 48 h | Potency, µM (titrated, usually from 46.1 µM), most hits filed as activators | 1.8% of 340,000 active; note: nearly all actives have a fitted effect of over 55% in size
#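 Image-based read-out: total Hoechst fluorescence of nuclei (405 nm excitation, 500-530 nm emission), with hits raising the fraction of high-intensity nuclei. SW480 colon cells incubated 48 hr with compounds at 37 C.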
# MCF10A rereplic – A quantitative high throughput screen for small molecules that induce DNA re-replication in MCF 10a normal breast cells. 2.9% of 350,000 active. MCF 10A DNA re-replication, Hoechst nuclear intensity, 48 h. AID 624296, 2012. Potency, µM (series often up to 46.1 µM), actives largely listed as activators; note: nearly all actives have a fitted effect of over 50% in size
# Gal4-VP16 FLuc – VP16 counterscreen qHTS for inhibitors of ROR gamma transcriptional activity | Drosophila S2 Gal4-VP16 UAS-luciferase, luminescence, 20 h | AID 2546, 2010 | 3.5% of 310,000 active | Potency, µM (top dose mostly 53.6 µM), hits mostly inhibitors;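 note: Gal4-VP16 expression switched on by copper sulfate through the metallothionein promoter; nearly all actives have a fitted effect of over 50% in size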
# ELG1 repair inh – qHTS screen for small molecules that inhibit ELG1-dependent DNA repair in human embryonic kidney (HEK293T) cells expressing luciferase-tagged ELG1; 2.3% of 330,000 active; HEK293T ELG1-luciferase reporter, luminescence, 16 h; DNA damage induced by 5-fluorouridine; Potency, µM (top dose mostly 46.1 µM), usual class: inhibitors; note: nearly all actives have a fitted effect of over 55% in size
#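 Cells (2,000 per well) received 5-fluorouridine plus test compound or DMSO and were incubated 16 hr at 37 °C, 5% CO2. Luciferase activity was read by luminescence 30 min after ONE-Glo addition; signal suppression marked inhibition of damage-induced ELG1 function.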
# RORg inh – qHTS for inhibitors of ROR gamma transcriptional activity | Drosophila S2 Gal4-RORgamma UAS-luciferase reporter, 20 h | Potency, µM (doses to about 53.6 µM), most hits filed as inhibitors | Nuclear receptor ROR-gamma (Mus musculus), P51450 | AID 2551, 2010 | 5.4% of 310,000 active; note: nearly all actives have a fitted effect of over 60% in size
# Target sequence (P51450 whole entry, looked up, the tested form may be a part): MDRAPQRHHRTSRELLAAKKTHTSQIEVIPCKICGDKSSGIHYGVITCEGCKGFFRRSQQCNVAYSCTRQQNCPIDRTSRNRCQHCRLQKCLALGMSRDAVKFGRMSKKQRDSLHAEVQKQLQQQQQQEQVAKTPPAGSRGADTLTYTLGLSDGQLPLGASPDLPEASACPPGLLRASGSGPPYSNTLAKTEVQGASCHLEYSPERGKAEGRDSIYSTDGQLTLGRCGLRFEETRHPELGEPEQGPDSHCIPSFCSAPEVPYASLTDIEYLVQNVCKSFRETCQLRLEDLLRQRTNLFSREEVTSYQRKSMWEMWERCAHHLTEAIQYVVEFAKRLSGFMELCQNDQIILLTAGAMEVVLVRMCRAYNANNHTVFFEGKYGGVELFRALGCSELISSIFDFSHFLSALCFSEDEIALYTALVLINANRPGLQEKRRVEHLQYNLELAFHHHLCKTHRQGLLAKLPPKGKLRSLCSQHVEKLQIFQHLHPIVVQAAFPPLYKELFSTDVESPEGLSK
#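 Luciferase reporter read in Schneider cells carrying Gal4-RORγ (mouse) and UAS-Photinus luciferase; cells given compound 1 h before 700 uM copper sulfate induction, then incubated 20 h at ambient temperature.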
# Hits are given with their value; 0 = inactive; ? = inconclusive; - = not tested or not shown; ! = not confirmed by another sample; [ ] = dose if it differs, or a comment. Only some compounds are listed: those with a hit (about 10% of all), similar ones and a draw of the others. Calls come from the whole dose curve; as a rule, active = well fitted curve in the direction sought with a large enough effect; inconclusive = small, poorly fitted or top-dose-only effect, or another doubt; inactive = no such curve, though single readings can be large; an effect the other way counts as inactive or inconclusive.
SMILES,SW480 rereplic,MCF10A rereplic,Gal4-VP16 FLuc,ELG1 repair inh,RORg inh
Cc1ccc(C)c(NC(=S)N/N=C2/CCCCc3ccccc32)c1,0,?,6.3µM,0,1.6µM
CCn1c2ccccc2c2nc3cc(S(=O)(=O)N4CCOCC4)ccc3nc21,0,0,0,?,0
CCN(Cc1ccncc1)C(=O)Cc1cccs1,0,0,0,0,0
Cc1c(/C=N\NC(=O)C2COc3ccc(C(C)(C)C)cc3O2)c2ccccc2n1C (stereo not given),0,?,0,?,0
COc1ccc(/C=N/NC(=O)c2cccnc2)cc1COc1ccc(NC(C)=O)cc1,8.2µM,4.1µM,0,0,0
CCOc1ccccc1NC(=O)c1ccc(F)c(S(=O)(=O)N2CCC3(CC2)OCCO3)c1,0,0,0,20.6µM,0
Cc1ccc2nc(N3C(=O)CNC3=S)sc2c1,?,18µM,3.5µM,?,1µM
Cc1c(CCOC(=O)c2cc([N+](=O)[O-])cc([N+](=O)[O-])c2)sc[n+]1CC(=O)c1ccc(Br)cc1,0,0,0,?,4µM
COc1ccc(NC(=S)Nc2cccc(C(F)(F)F)c2)c(C)c1,0,0,?,0,10µM
COc1ccc(C(C(=O)NCC2CCCO2)N(Cc2ccc(F)cc2)C(=O)CNC(=O)c2ccco2)cc1OC (stereo not given),0,0,0,0,0
C/C(=N\NC(=O)c1ccc(NS(=O)(=O)c2cccs2)cc1)c1ccncc1,0,0,0,0,0
Cc1cc(C)nc(Nc2n[nH]c(-c3ccc(N)cc3)n2)n1,0,0,?,?,0
CCCCC(=O)NC(c1ccc(N(C)C)cc1)c1ccc2cccnc2c1O (stereo not given),?,?,3.2µM,0,5µM
Cn1c(C23CC4CC(CC(C4)C2)C3)n[nH]c1=S,?,0,8.9µM,0,5µM
Cc1cccc(C)c1NC(=O)CSc1nc(-c2ccco2)cc(C(F)(F)F)n1,21µM,0,0,0,0
CN(c1ccccc1)c1nc(N2CCCC2)nc(-n2ccnc2)n1,0,?,11µM,?,4.5µM
CCN(CC)c1ccc(/C=N\NC(N)=O)cc1,0,0,0,?,?
COc1cc(C2Nc3ccc4ncccc4c3C3=C2C(=O)CCC3)ccc1O (stereo not given),21µM,16µM,0,?,0
Cc1cccc2cc(C#N)c(NCCCNS(=O)(=O)c3ccc(Cl)cc3)nc12,16µM,?,?,?,0
Cc1ccccc1N1CCN(CC(=O)Nc2ccccc2C(=O)NC2CC2)CC1,0,0,-,21µM,-
CCN(CC)CCCC(C)n1c(-c2ccccc2)nc2c(NCc3ccccc3)nc(C)nc21 (stereo not given),-,-,0,-,?
Oc1ccccc1CNc1cccc2cccnc12,0,0,?,?,?
Cc1cccc(C(=O)NC(=S)Nc2ccccc2C(=O)O)c1,0,0,0,?,0
Cc1nc([N+](=O)[O-])c(Sc2nc3ccccc3n2C)n1Cc1ccccc1,?,15µM,?,?,?
CCCn1c(SCC(=O)Nc2cc(C(=O)O)ccc2C)nc2sc3c(c2c1=O)CCC3,0,0,-,0,-
SMILES,SW480 rereplic,MCF10A rereplic,Gal4-VP16 FLuc,ELG1 repair inh,RORg inh
Cc1ccc(-n2ncc3c2CCCC3NC(=O)CCCN2CCCC2=O)cc1C (stereo not given),0,0,0,0,0
O=C(NN1C(=O)/C(=C\c2cccnc2)SC1=S)C(c1ccccc1)c1ccccc1,0,15µM,?,0,?
NC(=O)C1CCN(C(=O)COc2ccc3c(c2)oc(=O)c2ccccc23)CC1,0,0,0,0,0
O=C(CNC(=O)Cc1ccc(Cl)cc1)NCc1ccco1,0,0,0,0,0
O=C(CN1CCCCCCC1)N/N=C/c1ccc([N+](=O)[O-])o1,?,0,?,0,?
O=C(Nc1ccccc1C(F)(F)F)N1CCN(c2ccc3nnc(-c4ccc(F)cc4)n3n2)CC1,0,0,0,12µM,?
Cc1ccc(-c2nc(CS(=O)CC(=O)NCc3ccc(F)cc3)c(C)o2)cc1 (stereo not given),0,0,0,0,11µM
CC(C)C[C@H](NC(=O)c1[nH]cnc1C(=O)Nc1ccc(Cl)cc1)C(=O)OC(C)(C)C,?,0,4µM,?,2.8µM
Cc1cc(C)n(-c2nc(C)nc(N)n2)n1,0,0,0,0,14µM
O=C1NC2(CCCC2)C(=O)N1CC(=O)N(Cc1ccccc1)c1ccccc1,0,0,-,0,-
Cc1ccccc1NC(=S)NC(=O)C1CCCCC1,?,0,?,?,4µM
COC(CNC(=O)c1ccc2c(=O)n(Cc3ccc(Cl)cc3)c(=S)[nH]c2c1)OC,0,0,0,0,?
CN(C)CCC(=O)c1ccc(F)cc1,?,?,0,0,0
COc1cccc(C2=CC(c3ccc(OC)c(OC)c3OC)n3nnnc3N2)c1 (stereo not given),0,0,?,?,0
CCN1CCN(c2cc(C)c3cc(NC(=S)N4CCOCC4)ccc3n2)CC1,16µM,?,0,?,0
CC(=O)NNc1ncnc2ccccc12,0,0,0,?,0
COc1cc(C(=O)Nc2sc3c(c2C(=O)NCc2ccco2)CCCC3)cc(OC)c1OC,0,18µM,0,?,0
CCC(C)(C)OC,-,-,?,-,0
CCCCCCCCc1nc(=S)[nH][nH]1,0,0,?,0,10µM
O=C(Nc1nc2ccccc2n1Cc1ccc(Cl)cc1)c1ccco1,0,?,2µM,?,0.71µM
COc1ccc2oc(=N)c(C(=O)Nc3ccccc3Cl)cc2c1,0,0,0,?,0
Cc1cccc(NC(=S)N=Nc2c(O)n(CN3CCOCC3)c3ccccc23)c1C,0,0,1.12µM,?,0.708µM
Cc1noc(/C=C/c2cccnc2)c1[N+](=O)[O-],?,?,16µM,?,10µM
CC(C)(C)NC(=S)NC1CC1,0,0,?,0,12.6µM
CCCCNC(=O)CS(=O)Cc1nc(-c2cccc(C)c2)oc1C (stereo not given),0,0,0,0,0
SMILES,SW480 rereplic,MCF10A rereplic,Gal4-VP16 FLuc,ELG1 repair inh,RORg inh
CCc1ccc(-c2nc(CSCC(=O)NC3CC3)c(C)o2)cc1,0,0,?,0,2µM
CC(C)CNC(=O)c1ccc(NC(=O)c2cccs2)cc1,0,0,0,?,?
Oc1c(C(Nc2nccs2)c2ccc(C(F)(F)F)cc2)ccc2cccnc12 (stereo not given),1.3µM,?,1µM,2.6µM,0.56µM
CC1(C)Cc2ccccc2C(/C(=N/O)C(N)=O)=N1,?,0,0,?,0
O=C(CN1CCN(C(=O)CNC(=O)c2ccc3c(c2)OCO3)CC1)Nc1cccc(F)c1,0,0,-,?,-
O=C(NNc1nc2c(F)cc(F)cc2s1)C1COc2ccccc2O1 (stereo not given),0,0.92µM,0,0,13µM
CCO[C@H]1OC(C(=O)NCc2ccccc2)=C[C@@H](c2ccc(Br)cc2)[C@@H]1CCCO,0,0,0,?,?
